In PubChem BioAssay (Tox21):
Records with an inconclusive call do not appear. Activity calls are given as the source filed them. Unless noted, calls come from the whole dose curve; as a rule, active = well fitted curve in the direction sought with a large enough effect in the repeat runs; inconclusive = weak or mixed curves; inactive = no such curve, though single readings can be large; an effect the other way counts as inactive or inconclusive.

Legend:
[1] = qHTS assay to identify small molecule antagonists of the estrogen related receptor (ERR) signaling pathway from Tox21 library - cell viability counter screen (AID 1224834); note: nearly all actives have a fitted effect of over 30% in size; note: potency is the fitted concentration of half-maximal effect
How it was run: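 CellTiter-Fluor fluorescence, read after 30 min at 37 C, measures viability of ERR cells. Cells plated at 2,000/well and incubated 6 h before pin-tool compound addition, then exposed 17.5 hours at 37 C.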

[2] = target: Luciferin 4-monooxygenase (Photinus pyralis) (UniProt P08659); test: qHTS assay to identify small molecule inhibitors of firefly luciferase (AID 1224835); note: nearly all actives have a fitted effect of over 25% in size; note: potency is the fitted concentration of half-maximal effect
How it was run: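 Inhibition of purified Photinus luciferase is measured by luminescence. Substrate levels (D-luciferin, ATP) sit at their KM values. Each compound is tested in a concentration series.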

[3] = qHTS assay to identify small molecule antagonists of the constitutive androstane receptor (CAR) signaling pathway - cell viability counter screen (AID 1224837); note: nearly all actives have a fitted effect of over 45% in size; note: potency is the fitted concentration of half-maximal effect
How it was run: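 Cytotoxicity counter-screen: CellTiter-Fluor fluorescence after 23 h compound exposure (15-point qHTS) in double-stable HepG2-CYP2B6-hCAR cells, with 50 nM CITCO added.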

[4] = target: Nuclear receptor subfamily 1 group I member 3 (Homo sapiens) (UniProt Q14994); test: qHTS assay to identify small molecule antagonists of the constitutive androstane receptor (CAR) signaling pathway (AID 1224838);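 note: HepG2 cells stably expressing hCAR with CYP2B6 luciferase reporter stimulated by CITCO; nearly all actives have a fitted effect of over 40% in size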; note: potency is the fitted concentration of half-maximal effect
How it was run: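 Antagonism measured as luciferase signal (ONE-Glo, 30 min, room temperature) in CAR-stimulated cells: HepG2-CYP2B6-hCAR double-stable line exposed 24 hr at 37 C to compound in a 15-point series plus 50 nM CITCO.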

[5] = qHTS assay to identify small molecule agonists of the constitutive androstane receptor (CAR) signaling pathway - cell viability counter screen (AID 1224836); note: nearly all actives have a fitted effect of over 45% in size; note: potency is the fitted concentration of half-maximal effect
How it was run: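 Cells were seeded and incubated 4 hrs. Compounds were added across 15 concentrations together with PK11195 at 0.75 uM final. Plates were incubated 23 hrs at 37 C. CellTiter-Fluor was added and fluorescence measured.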

[6] = qHTS assay to identify small molecule antagonists of the estrogen related receptor signaling pathway with the pleiotropic PPARgamma coactivator (PGC) from Tox21 10K library - cell viability counter screen (AID 1224840; active = well fitted cell-killing curve with a large enough effect in the repeat runs, not every such curve was filed as active; note: nearly all actives have a fitted effect of over 40% in size; note: potency is the fitted concentration of half-maximal effect)
How it was run: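 Counter-screen for cytotoxicity: after 17.5 h compound exposure at 37 C, CellTiter-Fluor reagent added to PGC/ERR cells for 30 min and fluorescence read. Cells were seeded at 2,000 per well 6 h before dosing.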

[7] = qHTS assay to identify small molecule antagonists of the estrogen related receptor signaling pathway with the pleiotropic PPARgamma coactivator (PGC) from Tox21 10K library (AID 1224841; call rule not given here; note: actives are mostly falling curves and most rising ones were filed inactive; nearly all actives have a fitted effect of over 50% in size; note: potency is the fitted concentration of half-maximal effect)
How it was run: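 Luminescence (One-Glo, 30 min at room temperature) after 18 h compound treatment at 37 C of PGC/ERR reporter cells plated at 2,000 cells/well and settled 6 h beforehand.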

[8] = qHTS assay to identify small molecule agonists of the estrogen related receptor signaling pathway with the pleiotropic PPARgamma coactivator (PGC) from Tox21 10K library (AID 1224842); note: nearly all actives have a fitted effect of over 15% in size
How it was run: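 Luminescence from One-Glo (30 min, room temperature) measured after PGC/ERR cells had 18 h at 37 C with pinned compound (23 nL in DMSO). Cells had been seeded at 2,000 per well and pre-incubated 6 h.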

[9] = target: Nuclear receptor subfamily 1 group I member 3 (Homo sapiens) (UniProt Q14994); test: qHTS assay to identify small molecule agonists of the constitutive androstane receptor (CAR) signaling pathway (AID 1224839); note: nearly all actives have a fitted effect of over 15% in size; note: potency is the fitted concentration of half-maximal effect
How it was run: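 Cells were plated and incubated 4 hrs, then dosed with compounds at 15 concentrations. PK11195 was added to 0.75 uM final. After 24 hrs at 37 C, luciferase luminescence was measured.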

Measured: Potency

Nuclear receptor subfamily 1 group I member 3 (Homo sapiens), sequence (Q14994 whole entry, looked up): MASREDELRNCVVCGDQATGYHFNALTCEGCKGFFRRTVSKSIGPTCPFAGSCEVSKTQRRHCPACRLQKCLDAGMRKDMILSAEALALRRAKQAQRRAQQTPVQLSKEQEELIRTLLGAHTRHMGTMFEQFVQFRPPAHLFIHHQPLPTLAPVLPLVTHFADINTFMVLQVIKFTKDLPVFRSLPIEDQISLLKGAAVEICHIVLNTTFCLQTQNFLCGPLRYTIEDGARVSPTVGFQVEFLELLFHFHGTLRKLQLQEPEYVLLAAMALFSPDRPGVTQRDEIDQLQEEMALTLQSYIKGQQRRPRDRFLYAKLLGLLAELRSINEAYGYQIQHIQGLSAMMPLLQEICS
Luciferin 4-monooxygenase (Photinus pyralis), sequence (P08659 whole entry, looked up): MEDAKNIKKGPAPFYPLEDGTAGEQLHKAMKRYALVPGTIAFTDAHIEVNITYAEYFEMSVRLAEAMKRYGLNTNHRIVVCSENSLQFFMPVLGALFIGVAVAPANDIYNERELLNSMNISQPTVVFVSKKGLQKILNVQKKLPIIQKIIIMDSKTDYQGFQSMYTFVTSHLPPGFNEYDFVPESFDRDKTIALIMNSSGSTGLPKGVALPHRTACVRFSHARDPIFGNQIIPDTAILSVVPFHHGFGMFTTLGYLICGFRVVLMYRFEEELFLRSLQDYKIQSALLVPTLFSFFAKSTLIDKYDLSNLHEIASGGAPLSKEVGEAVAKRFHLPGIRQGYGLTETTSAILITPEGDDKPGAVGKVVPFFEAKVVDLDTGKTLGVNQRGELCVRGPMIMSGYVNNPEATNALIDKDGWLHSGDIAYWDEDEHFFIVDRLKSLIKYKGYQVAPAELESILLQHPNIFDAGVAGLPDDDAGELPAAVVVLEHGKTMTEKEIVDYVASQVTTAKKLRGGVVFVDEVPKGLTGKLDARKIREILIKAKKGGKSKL

CCOC(=O)c1ccc(O)c(O)c1
inactive: [1] | [2] | [3] | [4]

O=c1[nH]c2ccc(Cl)cc2o1
not listed: [4] | [9]
inactive: all other assays above

CC(=O)NC1(c2cccc(F)c2)CCN(CC[C@@]2(c3ccc(Cl)c(Cl)c3)CN(c3ccccc3)C(=O)CO2)CC1
active: [1] 54.6 µM | [3] 54.6 µM | [6] 43.4 µM
inactive: [2] | [9]

C=Cc1ccc(S(=O)(=O)O)cc1
active: [2] 20 µM
not listed: [4] | [9]
inactive: all other assays above

Cc1c(C)c2c(c(C)c1OC(=O)CCC(=O)OCCO)CC[C@@](C)(CCC[C@H](C)CCC[C@H](C)CCCC(C)C)O2
active: [7] 21.1 µM
inactive: [1] | [2] | [4] | [9]

CCC1(CO)COCOC1
not listed: [4] | [9]
inactive: all other assays above

Brc1cc2ccccc2c2ccccc12
inactive: [1] | [2] | [8]
active: [7] 61.6 µM

Cc1cc(=O)c2c(O)c3c(O)cc(=O)c4c3c3c(cc(O)c1c23)C(C)(C)C=4O
active: [1] 1.46 µM | [4] 2.59 µM
inactive: [2]

CC(CC1c2ccccc2CCc2ccccc21)CN(C)C (centres undefined)
active: [1] 33.5 µM | [3] 29.8 µM
inactive: [2] | [6]

O=C(CCCN1CC=C(n2c(=O)[nH]c3ccccc32)CC1)c1ccc(F)cc1
inactive: [2] | [5] | [4] | [9] | [6]
active: [1] 33.5 µM

CC1CC(OC(=O)C(O)c2ccccc2)CC(C)(C)N1C (centres undefined)
not listed: [4] | [8] | [9]
inactive: all other assays above

CC1(CN2CCC(n3c(=O)[nH]c4ccccc43)CC2)OCc2ccccc2-n2cccc21 (centres undefined)
inactive: [2] | [4] | [9]
active: [1] 23.7 µM

CCOc1ccccc1O[C@H](c1ccccc1)[C@H]1CNCCO1
inactive: [1] | [2] | [5] | [3] | [6]

O[C@@H]1CO[C@H]2[C@@H]1OC[C@@H]2O
inactive: [1] | [2] | [5] | [3] | [6]

CC1=C(CC=O)C(C)(C)CCC1
inactive: [1] | [2] | [5] | [3] | [6]

CN1C(=O)N(c2ccccc2Br)Cc2cnc(Nc3ccc4c(c3)OCC(CO)O4)nc21 (centres undefined)
active: [1] 27.3 µM | [2] 20 µM | [5] 30.6 µM
inactive: [8]

CN1CCCC(CC2c3ccccc3Sc3ccccc32)C1 (centres undefined)
inactive: [2] | [3] | [9] | [7]
active: [1] 26.6 µM

COc1cc(C(=O)NC2CCN(C)CC2)ccc1Nc1ncc2c(n1)N(C1CCCC1)CC(F)(F)C(=O)N2C
inactive: [2] | [9] | [7]
active: [1] 31.5 µM | [4] 8.88 µM

CCOC(=O)c1ccc(I)cc1
inactive: [1] | [5] | [3] | [6] | [7]
active: [2] 50.7 µM

O=C(/C=C/c1ccc(O)c(O)c1)O[C@@H]1C[C@@](OC(=O)/C=C/c2ccc(O)c(O)c2)(C(=O)O)C[C@@H](O)[C@@H]1O
inactive: [1] | [2] | [5] | [3] | [6]

CCCCCC[C@@H](O)C/C=C\CCCCCCCC(=O)OCC(O)CO (some centres undefined)
not listed: [4] | [8] | [9]
inactive: all other assays above

OC(CCN1CCCC1)(c1ccccc1)C1CCCCC1 (centres undefined)
inactive: [1] | [2] | [5] | [3] | [6]

O=C1c2ccccc2C(=O)N1CCc1noc(-c2ccc(CN3CCCCCC3)s2)n1
active: [1] 49.9 µM
inactive: [2] | [3] | [4] | [9]

CC1(C)S[C@@H]2[C@H](NC(=O)C(c3ccccc3)S(=O)(=O)O)C(=O)N2[C@H]1C(=O)O (some centres undefined)
inactive: [1] | [2] | [5] | [3] | [6]

CC(C)c1nc(CN(C)C(=O)N[C@H](C(=O)N[C@@H](Cc2ccccc2)C[C@H](O)[C@H](Cc2ccccc2)NC(=O)OCc2cncs2)C(C)C)cs1
active: [1] 13.3 µM | [7] 23.7 µM
inactive: [2] | [4] | [9] | [8]

O=c1cc(-c2ccccc2)oc2cc(O)cc(O)c12
active: [1] 30.6 µM | [2] 2.52 µM | [9] 30.6 µM
inactive: [4]

C[C@@H](O[C@H]1OCCN(Cc2n[nH]c(=O)[nH]2)[C@H]1c1ccc(F)cc1)c1cc(C(F)(F)F)cc(C(F)(F)F)c1
inactive: [2] | [3] | [8]
active: [1] 26.6 µM | [7] 29.8 µM

CCC(OCCCOC)OC(C)=O (centres undefined)
inactive: [1] | [2] | [5] | [3] | [6]

NNC(=O)CP(=O)(c1ccccc1)c1ccccc1
inactive: [1] | [2] | [5] | [3] | [6]

CCC1CO1 (centres undefined)
inactive: [1] | [2] | [5] | [3] | [6]

O=C1NC(=O)c2cc([N+](=O)[O-])ccc21
inactive: [1] | [2] | [5] | [3] | [6]

Cc1cccc(O)c1N
inactive: [2] | [7] | [8]
active: [1] 27.6 µM

CC[N+](CC)(CCNC(=O)C(=O)NCC[N+](CC)(CC)Cc1ccccc1Cl)Cc1ccccc1Cl
not listed: [4] | [9]
inactive: all other assays above

C=C(C)CCCC(C)CCO (centres undefined)
inactive: [1] | [2] | [5] | [3] | [6]

CCC(C)COC(C)=O (centres undefined)
inactive: [1] | [2] | [5] | [3] | [7]

O=C1c2ccccc2C(=O)C1c1nc2ccccc2c(Br)c1O
inactive: [1] | [5] | [3] | [6]
active: [2] 17.8 µM

CCCCCCCC/C=C\CCCCCCCCO
not listed: [4] | [9]
inactive: all other assays above

Oc1cc2c(cc1O)[C@H]1c3ccc(O)c(O)c3OC[C@@]1(O)C2
inactive: [9] | [8]
active: [1] 39 µM | [2] 32.1 µM | [5] 49.2 µM | [4] 49.2 µM | [6] 27.6 µM | [7] 34.8 µM

Cc1cc(O)c(C)c(C)c1O
not listed: [4] | [7] | [9]
inactive: all other assays above

O=C1C(=O)c2ccccc2C(O)=C1C1CCC(c2ccc(Cl)cc2)CC1 (centres undefined)
inactive: [1] | [2] | [6] | [8]

C=COCC(C)C
not listed: [1] | [8]
inactive: all other assays above

C/C=C\C/C=C/CCCCCCCCOC(C)=O
not listed: [1] | [7] | [8]
inactive: all other assays above

CCN(CC)CCNC(=O)COc1ccc(OC)cc1
not listed: [1] | [7] | [8]
inactive: all other assays above

CC(C)(O)c1ccc(CNC(=O)c2cccnc2Oc2ccc3nonc3c2)cc1
inactive: [2] | [5] | [3] | [4] | [8]
active: [9] 24.3 µM

CCOc1cccc(-n2cc(C(=O)N3CCN(c4cc(C(=O)O)c5ccccc5c4)CC3)nc2-c2ccc(C)cc2)c1
inactive: [2] | [5] | [3] | [4] | [9]

CCCCCCC(C)(C)C(=O)O
not listed: [1] | [8]
inactive: all other assays above

CC(C)=CCC1C(=O)N(c2ccccc2)N(c2ccccc2)C1=O
not listed: [1] | [7] | [8]
inactive: all other assays above

Nc1cccc2c1CN(C1CCC(=O)NC1=O)C2=O (centres undefined)
not listed: [1] | [7] | [8]
inactive: all other assays above

c1cc(N(CC2CO2)CC2CO2)ccc1Cc1ccc(N(CC2CO2)CC2CO2)cc1 (centres undefined)
active: [1] 43.3 µM | [3] 54.5 µM | [6] 30.6 µM | [7] 27.3 µM
inactive: [9] | [8]

O=[N+]([O-])c1ccc(O/N=C/c2cc(Br)c(O)c(Br)c2)c([N+](=O)[O-])c1
active: [1] 30.5 µM | [3] 34.2 µM | [6] 48.3 µM
inactive: [4]

O=c1cc(-c2ccccc2)oc2ccc3ccccc3c12
active: [2] 0.0356 µM | [9] 4.86 µM
not listed: [1] | [8]
inactive: all other assays above

CN(C(=O)CN(CCO)CC(=O)N(C)C(C)(C)Cc1ccccc1)C(C)(C)Cc1ccccc1
not listed: [1]
inactive: all other assays above

CC(C)C(O)(c1ccc(OC(F)(F)F)cc1)c1cncnc1 (centres undefined)
not listed: [2] | [7] | [8]
inactive: all other assays above

Cc1ccco1
not listed: [1] | [7] | [8]
inactive: all other assays above

CCCC(=O)C(=O)O
inactive: [2] | [5] | [3] | [4] | [9]

CCC(=O)OC
inactive: [2] | [5] | [3] | [4]

CCCCCCCCCCCCCCN(CCO)CCO
inactive: [2] | [9] | [8]
active: [5] 61.1 µM | [3] 61.1 µM | [4] 48.6 µM | [6] 54.5 µM

CO/N=C(/C(=O)N[C@@H]1C(=O)N2C(C(=O)O)=C(COC(N)=O)CS[C@H]12)c1ccco1
not listed: [1] | [7] | [8]
inactive: all other assays above

O=C(OCC(O)CO)c1ccccc1Nc1ccnc2cc(Cl)ccc12 (centres undefined)
active: [1] 29.8 µM
not listed: [2] | [9]
inactive: all other assays above
